The values that follow come from PubChem BioAssay.

Active and inactive are the calls of the source.

For one assay, the target named is Albumin (Bos taurus) (UniProt P02769). Nature of the assay: bovine serum albumin binders on microarray, profiling panel, artefact control for SMM control protein annotation, biochemical, small-molecule microarray, Alexa647 label, 635/667 nm fluorescence (AID 1118).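 Further: score merges 667 nm emission intensity and signal-to-noise per printed compound spot.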 As to conditions: BSA-A647 binding, fluorescence 635 nm, higher = more signal.
Albumin (Bos taurus), sequence (P02769 whole entry, looked up): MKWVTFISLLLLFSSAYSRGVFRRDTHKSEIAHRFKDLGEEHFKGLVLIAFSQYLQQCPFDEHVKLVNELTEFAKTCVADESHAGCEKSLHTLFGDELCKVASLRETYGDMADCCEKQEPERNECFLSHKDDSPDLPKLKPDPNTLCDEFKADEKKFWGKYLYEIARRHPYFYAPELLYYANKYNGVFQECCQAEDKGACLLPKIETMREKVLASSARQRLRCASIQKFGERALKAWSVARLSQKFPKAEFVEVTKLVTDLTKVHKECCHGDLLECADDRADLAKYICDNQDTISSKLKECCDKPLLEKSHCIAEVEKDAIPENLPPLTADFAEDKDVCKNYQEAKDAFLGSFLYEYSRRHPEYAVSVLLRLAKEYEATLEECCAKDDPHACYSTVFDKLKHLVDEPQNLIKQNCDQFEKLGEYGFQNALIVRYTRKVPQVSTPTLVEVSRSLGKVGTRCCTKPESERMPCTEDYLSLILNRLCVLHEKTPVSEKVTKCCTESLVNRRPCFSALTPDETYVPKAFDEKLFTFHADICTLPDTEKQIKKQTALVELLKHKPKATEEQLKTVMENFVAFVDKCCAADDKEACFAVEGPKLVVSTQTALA
The nature of assay [1]: small-molecule microarray binders of probe aXIP, primary screen, biochemical, NeuroSMM set, 635/667 nm fluorescence (AID 1119).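 Further: probe is the protein aXip251-270 applied at 1 µg/mL to compound-printed slides; binding of probe to printed compounds measured as 667 nm fluorescence plus signal to noise.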 The conditions noted are these: higher = more signal, called active from +8 up or from −8 down.
A short description of assay [2]: small-molecule binders of probe aNOTCH3, primary screen, biochemical, small-molecule microarray, 635/667 nm fluorescence (AID 1120).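 Further: probe is a biotin-tagged antibody raised against NOTCH3 rather than NOTCH3 protein; score merges spot fluorescence near 667 nm with spot signal to noise.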 The conditions noted are these: higher = more signal.
Assay [3] is described as follows: small-molecule binders of probe aNOTCH2, primary screen, biochemical, small-molecule microarray, 635/667 nm fluorescence (AID 1121).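 Further: score merges feature fluorescence read at 667 nm with its signal to noise.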 As to conditions: higher = more signal.
Assay [4] addresses Carbonic anhydrase 2 (Homo sapiens) (UniProt P00918). The experiment in a line: CAII small-molecule binders, profiling panel, biochemical, small-molecule microarray, Alexa647-labelled CAII (AID 1122). The conditions noted are these: CAII-A647 binding fluorescence, higher = more signal.
The nature of assay [5]: COS7 lysate on small-molecule microarray, probe aHis, 635 nm (AID 1123).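 Further: z-score combines 667nm fluorescence intensity with signal-to-noise per printed compound spot.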 As to conditions: COS7 cell lysate, fluorescence, higher = more signal.
A short description of assay [6]: compound binding in COS7 lysate, probe aLAP1, primary screen, cell lysate, small-molecule microarray (AID 1124).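 Further: lysate comes from COS7 cells expressing LAP1 and is applied at 0.3 µg/mL; score merges spot fluorescence near 667 nm with signal-to-noise over triplicate slides.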 As to conditions: probe aLAP1, fluorescence, higher = more signal.
The next assay relates to Sam68 (KHDRBS1). The experiment in a line: Sam68 small-molecule binders, primary screen, biochemical, small-molecule microarray, 635 nm fluorescence (AID 1125).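 Further: score merges 667 nm channel intensity with signal to noise over triplicate slides.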 The conditions noted are these: small-molecule microarray binding, higher = more signal.
Assay [7] has as its system Chordin-like protein 2 (CHRDL2). Nature of the assay: CHRDL2 small-molecule binders, primary screen, biochemical, small-molecule microarray, 635 nm fluorescence (AID 1126).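 Further: printed compound slides probed with Chrdl2 protein at 4 µg/mL for 1 h at 4 C; score merges 667 nm emission intensity with signal to noise over three replicate slides.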 As to conditions: small-molecule microarray binding, fluorescence 635 nm; higher = more signal.
Assay [8] concerns the target Concanavalin-A (Canavalia ensiformis) (UniProt P02866). Nature of the assay: ConA small-molecule binders, primary screen, artefact control for SMM control protein annotation, biochemical, small-molecule microarray, Alexa647 label, 635 nm (AID 1127).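 Further: z combines 667 nm emission intensity with signal-to-noise across three replicate slides.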 The conditions noted are these: ConA-A647 binding fluorescence, higher = more signal.
Assay [9] is described as follows: anti-His antibody binders, primary screen, artefact control for SMM control protein annotation, biochemical, small-molecule microarray, 635 nm fluorescence (AID 1128).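 Further: score merges feature fluorescence with signal-to-noise for each printed compound spot.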 As to conditions: anti-His Alexa647 antibody binding, higher = more signal.
Assay [10] deals with Human papillomavirus type 1a E7 protein (residues 1-88). The experiment in a line: HPV1a E7 small-molecule binders, primary screen, biochemical, small-molecule microarray, residues 1-88, 635 nm (AID 1129). As to conditions: small-molecule microarray binding, fluorescence 635 nm; higher = more signal.
Assay [11] addresses Focal adhesion kinase 1 (Homo sapiens) (UniProt Q05397). The experiment in a line: small-molecule microarray binders of FAK, primary screen, biochemical, 635/667 nm fluorescence, BSA, DTT (AID 1130).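 Further: composite of spot emission at 667 nm and signal to noise over triplicate slides.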 As to conditions: PTK2 binding, 635 nm fluorescence, higher = more signal.
Assay [12] relates to Fibrinogen (Alexa647-labelled). The experiment in a line: fibrinogen binders on compound microarrays, profiling panel, artefact control for SMM control-protein annotation, biochemical, small-molecule microarray, 635/667 nm fluorescence (AID 1131).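 Further: z-score merges 667 nm fluorescence with per-spot signal-to-noise over triplicate slides.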 As to conditions: fibrinogen-A647 binding fluorescence, higher = more signal.
Assay [13] addresses Follistatin (Homo sapiens) (UniProt P19883). The experiment in a line: follistatin binders on small-molecule microarrays, primary screen, biochemical, small-molecule microarray, 635/667 nm fluorescence (AID 1132). The conditions noted are these: FST binding, 635 nm fluorescence, higher = more signal.
Assay [14] has as its target Fibroblast growth factor 2 (Homo sapiens) (UniProt P09038). The experiment in a line: FGF2 binders on small-molecule microarrays, primary screen, biochemical, small-molecule microarray, 635/667 nm fluorescence (AID 1133). The conditions noted are these: small-molecule microarray binding, FGF2, fluorescence 635/667; higher = more signal.
The nature of assay [15]: mitochondrial membrane potential change in A549 cells, profiling panel, cell-based, JC-1 fluorescence, basal, 24 h, 100 nL (AID 1138).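 Further: A549 lung adenocarcinoma cells under basal conditions with no added stimulus; test concentration not given here.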 As to conditions: higher = more signal.
The next assay relates to Lefty1. The experiment in a line: Lefty1 binders on small-molecule microarrays, primary screen, biochemical, small-molecule microarray, 635/667 nm fluorescence (AID 1139). As to conditions: small-molecule microarray binding, fluorescence 635/667; higher = more signal.
The subject of assay [16] is wheat germ agglutinin (Triticum aestivum), Alexa647-labelled. The experiment in a line: wheat germ agglutinin binders on compound microarrays, profiling panel, artefact control for SMM control-protein annotation, biochemical, small-molecule microarray, 635/667 nm fluorescence (AID 1140).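 Further: score merges 667 nm feature emission with signal to noise over triplicate slides.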 As to conditions: WGA-A647 binding, 635 nm fluorescence, higher = more signal.
Assay [17] has as its target Luciferin 4-monooxygenase (Photinus pyralis) (UniProt P08659). The experiment in a line: firefly luciferase enzyme inhibitors, primary screen, biochemical, luminescence, purified enzyme, 2006 set (AID 1141).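 Further: cell-free assay with purified firefly luciferase at 100 ng per well in PBS; test concentration not given here.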 The conditions noted are these: SteadyGlo luminescence, 30 min, higher = more signal, called active from +8 up or from −8 down.

Fibroblast growth factor 2 (Homo sapiens), sequence (P09038 whole entry, looked up): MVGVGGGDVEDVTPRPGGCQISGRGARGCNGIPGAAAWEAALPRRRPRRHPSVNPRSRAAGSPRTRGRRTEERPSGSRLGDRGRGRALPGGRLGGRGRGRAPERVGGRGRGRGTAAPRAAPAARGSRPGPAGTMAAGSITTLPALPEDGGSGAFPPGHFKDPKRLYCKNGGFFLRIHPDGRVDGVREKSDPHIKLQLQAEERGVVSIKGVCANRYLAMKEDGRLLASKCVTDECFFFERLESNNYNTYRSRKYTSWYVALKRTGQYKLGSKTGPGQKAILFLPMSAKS
Luciferin 4-monooxygenase (Photinus pyralis), sequence (P08659 whole entry, looked up): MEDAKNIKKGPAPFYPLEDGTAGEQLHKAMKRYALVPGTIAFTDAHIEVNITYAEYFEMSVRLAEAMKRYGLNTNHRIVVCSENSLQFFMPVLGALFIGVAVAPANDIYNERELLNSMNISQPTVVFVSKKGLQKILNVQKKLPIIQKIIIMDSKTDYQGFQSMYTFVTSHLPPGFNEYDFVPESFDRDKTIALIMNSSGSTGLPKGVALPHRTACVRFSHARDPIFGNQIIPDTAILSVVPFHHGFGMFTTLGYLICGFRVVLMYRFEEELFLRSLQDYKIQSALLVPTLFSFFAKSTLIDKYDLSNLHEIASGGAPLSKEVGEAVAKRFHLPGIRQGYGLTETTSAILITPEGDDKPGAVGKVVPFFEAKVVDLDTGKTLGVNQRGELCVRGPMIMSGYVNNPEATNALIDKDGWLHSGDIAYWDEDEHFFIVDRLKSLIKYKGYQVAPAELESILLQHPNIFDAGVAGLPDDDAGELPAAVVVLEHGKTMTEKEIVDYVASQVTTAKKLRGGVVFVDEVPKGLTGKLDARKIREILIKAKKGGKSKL
Focal adhesion kinase 1 (Homo sapiens), sequence (Q05397 whole entry, looked up): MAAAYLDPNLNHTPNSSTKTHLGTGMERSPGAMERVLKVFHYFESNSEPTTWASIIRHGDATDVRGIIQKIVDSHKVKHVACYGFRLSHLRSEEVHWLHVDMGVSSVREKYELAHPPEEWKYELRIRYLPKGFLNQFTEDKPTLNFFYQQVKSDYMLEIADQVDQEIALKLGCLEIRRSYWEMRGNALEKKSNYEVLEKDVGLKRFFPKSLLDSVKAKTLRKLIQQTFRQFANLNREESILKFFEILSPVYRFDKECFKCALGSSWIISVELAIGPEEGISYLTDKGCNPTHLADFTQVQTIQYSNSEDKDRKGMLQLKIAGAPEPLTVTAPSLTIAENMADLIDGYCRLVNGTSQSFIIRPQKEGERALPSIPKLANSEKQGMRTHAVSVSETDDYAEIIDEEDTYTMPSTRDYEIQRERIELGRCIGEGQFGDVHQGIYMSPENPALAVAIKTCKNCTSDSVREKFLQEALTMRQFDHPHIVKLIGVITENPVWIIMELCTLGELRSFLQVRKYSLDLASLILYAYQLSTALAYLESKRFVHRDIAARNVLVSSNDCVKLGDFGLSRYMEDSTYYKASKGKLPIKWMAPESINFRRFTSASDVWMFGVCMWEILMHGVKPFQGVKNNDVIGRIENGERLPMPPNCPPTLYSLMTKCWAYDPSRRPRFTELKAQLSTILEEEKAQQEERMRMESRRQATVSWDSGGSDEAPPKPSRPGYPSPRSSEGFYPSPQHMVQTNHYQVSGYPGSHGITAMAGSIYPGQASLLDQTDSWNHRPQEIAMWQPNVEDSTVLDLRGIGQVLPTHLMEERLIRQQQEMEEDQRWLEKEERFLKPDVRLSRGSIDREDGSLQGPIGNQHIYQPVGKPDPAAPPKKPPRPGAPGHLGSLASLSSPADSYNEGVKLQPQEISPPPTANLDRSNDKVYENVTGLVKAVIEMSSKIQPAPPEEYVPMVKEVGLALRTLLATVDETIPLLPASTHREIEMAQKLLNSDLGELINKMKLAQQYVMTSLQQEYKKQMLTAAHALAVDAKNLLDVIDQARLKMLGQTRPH
Follistatin (Homo sapiens), sequence (P19883 whole entry, looked up): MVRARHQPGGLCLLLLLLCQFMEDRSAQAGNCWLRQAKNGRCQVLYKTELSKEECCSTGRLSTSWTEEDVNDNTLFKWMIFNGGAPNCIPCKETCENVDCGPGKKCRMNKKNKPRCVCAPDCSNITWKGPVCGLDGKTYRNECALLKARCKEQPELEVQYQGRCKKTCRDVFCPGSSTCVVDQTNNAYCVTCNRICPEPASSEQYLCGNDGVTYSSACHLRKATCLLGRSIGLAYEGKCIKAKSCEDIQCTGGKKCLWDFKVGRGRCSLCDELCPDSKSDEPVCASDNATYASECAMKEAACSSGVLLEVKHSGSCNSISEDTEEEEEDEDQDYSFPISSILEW
Concanavalin-A (Canavalia ensiformis), sequence (P02866 whole entry, looked up): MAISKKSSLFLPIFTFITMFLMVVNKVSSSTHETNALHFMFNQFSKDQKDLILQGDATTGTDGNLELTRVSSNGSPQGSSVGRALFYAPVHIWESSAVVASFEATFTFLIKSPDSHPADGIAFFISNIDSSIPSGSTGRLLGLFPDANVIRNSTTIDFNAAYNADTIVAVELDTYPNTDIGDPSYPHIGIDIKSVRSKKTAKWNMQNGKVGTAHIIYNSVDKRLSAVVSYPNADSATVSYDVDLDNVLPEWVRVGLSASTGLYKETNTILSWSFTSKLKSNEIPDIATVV

As for `Cc1c(NC(=O)/C(C#N)=C/c2cccc([N+](=O)[O-])c2)c(=O)n(-c2ccccc2)n1C`, the composite z-score is 0.48 with Albumin (Bos taurus); 0.0934 in assay [2]; 0.993 in assay [3]; 0.792 in assay [4]; 0.719 in [5]; 0.861 in [6]. Moreover, the composite z-score in the assay with Sam68 (KHDRBS1) was 0.928; in [7], 0.393; in [8], 0.456; in [9], 0.551; in assay [10] it was 1.02; in assay [11], -0.148. The composite z-score worked out at 0.985 in assay [12]; 0.7 in assay [13]; 0.793 in [14]; 0.931 in the assay with Lefty1; 0.441 in assay [16]. The composite Z-score in [1] was -0.449 (inactive). For the same compound, the results for the z-score in assay [15] and in [17] were 0.365 and -1.09 (inactive), respectively.

Consider `COc1ccc([Si](C)(C)[C@@H]2[C@@H](CCn3cc([C@H](O)c4ccccc4)nn3)O[C@]3(C(=O)N(Cc4cccc(N5CCC5=O)c4)c4ccccc43)[C@H]2C)cc1`, for which the composite z-score is -0.185 with Albumin (Bos taurus); -0.152 in assay [2]; -0.0598 in assay [3]; -0.105 in [4]; 0.288 in [5]; 0.0413 in [6]. Further, the composite z-score in the assay with Sam68 (KHDRBS1) was -0.233; in assay [7], 0.422; in [8], 0.0651; in assay [9] it was 0.963; in assay [10], 0.227; in assay [11] it was -0.285. The composite z-score was found to be 0.119 in assay [12]; 1.15 in [13]; 1.06 in [14]; 0.0197 in the assay on Lefty1; 0.187 in assay [16]. Further, the composite Z-score in assay [1] is -0.0405 (inactive). For the same compound, the figures for the z-score in [15] and in assay [17] were 2.21 and 0.258 (inactive), respectively.

On to `C[N+](C)(C)CCCCCCNC(=O)[C@H]1C[C@H]2C(=O)N[C@@H](Cc3ccccc3)C(=O)N2[C@H]1c1cccc(OCCO)c1`, for which the composite z-score was -0.174 with Albumin (Bos taurus); -0.1 in assay [2]; -0.107 in assay [3]; 0.638 in assay [4]; 2.1 in [5]; 0.319 in [6]. For the same compound, the composite z-score was 0.699 in the assay on Sam68 (KHDRBS1); 1.01 in assay [7]; 0.996 in assay [8]; 0.357 in assay [9]; 0.69 in [10]; 0.118 in assay [11]. Moreover, the composite z-score was 0.22 in [12]; 1.16 in assay [13]; 1.83 in assay [14]; 1.4 with Lefty1; -0.046 in [16]. Besides, in [1], the composite Z-score is 0.35 (inactive). In addition, the z-score in [15] is -0.585; in [17] it was 0.0538 (inactive).

For `O=C1C2C=CC(C(O)c3ccc(F)cc3)N(Nc3ccc([N+](=O)[O-])cc3)C2C(=O)N1c1ccccc1` (stereo not given), the composite z-score in the assay with Albumin (Bos taurus) is 0.877; in assay [2] it was 0.0749; in assay [3], -0.0852; in [4], 0.795; in assay [5], 2.76; in assay [6], 0.569. Besides, the composite z-score is 1.31 in the assay on Sam68 (KHDRBS1); 0.0095 in assay [7]; 1.15 in [8]; 1.76 in assay [9]; 0.705 in [10]; 0.789 in assay [11]. Moreover, the composite z-score in [12] was 1.02; in assay [13] it was 0.282; in assay [14], -0.0449; with Lefty1, 0.16; in assay [16] it was 1.09. Besides, the composite Z-score in assay [1] was 0.227 (inactive). For the same compound, the z-score in assay [15] was -0.433; in assay [17] it was 1.43 (inactive).

For the compound `CO[C@H]1O[C@H](CO)[C@@H](OC(=O)Nc2ccc(Oc3ccccc3)cc2)[C@H](OC(=O)Nc2ccc3c(c2)OCO3)[C@@H]1OC(=O)Nc1ccc2c(c1)OCO2`, the composite z-score with Albumin (Bos taurus) came out at 0.277; in [2], 0.327; in [3] it was 0.0248; in assay [4], 0.333; in [5], 2.02; in assay [6], 0.869. Also, the composite z-score with Sam68 (KHDRBS1) worked out at 1.3; in [7], 0.335; in [8] it was 1.18; in [9], 1.83; in [10] it was 1.24; in assay [11] it was 0.653. The composite z-score in assay [12] turned out to be 0.85; in assay [13], 1.28; in assay [14], 1.2; with Lefty1, 0.423; in assay [16] it was 0.779. Moreover, in assay [1], the composite Z-score was 1.29 (inactive). The values for the z-score in assay [15] and in assay [17] were -0.216 and -5.16 (inactive), respectively.

Consider `O=C(O)C1N=C(c2ccc(OCCCO)cc2)N(c2ccccc2)O1` (stereo not given), for which the composite z-score in the assay with Albumin (Bos taurus) was 0.811; in assay [2], 0.0967; in assay [3], -0.037; in assay [4], 0.589; in assay [5], 0.321; in assay [6] it was -0.287. The composite z-score in the assay with Sam68 (KHDRBS1) came out at 1.3; in assay [7] it was 0.153; in assay [8] it was 0.658; in assay [9] it was 1.73; in [10] it was 1.1; in assay [11], 0.817. In addition, the composite z-score was found to be 0.953 in assay [12]; 1.3 in assay [13]; 1.18 in [14]; 0.369 with Lefty1; 0.207 in [16]. Besides, in assay [1], the composite Z-score is 0.488 (inactive). Further, the z-score in assay [15] is 0.0657; in assay [17], -7.84 (inactive).

Turning to `O=C1OCCC/C=C\[C@H]2OC34C=CCN(c5ccc6ccccc6c5)C(=O)[C@H]3N(CCCCCO)C(=O)[C@@H]4C12` (stereo not given in full), the composite z-score is -0.152 with Albumin (Bos taurus); -0.295 in assay [2]; -0.182 in assay [3]; 0.828 in [4]; -1.92 in assay [5]; -0.289 in assay [6]. Further, the composite z-score in the assay with Sam68 (KHDRBS1) is -1.63; in assay [7], -0.654; in assay [8], -0.328; in [9] it was -0.268; in [10], -1.62; in [11] it was -0.24. Further, the composite z-score is -0.582 in assay [12]; -0.472 in assay [13]; -1.06 in assay [14]; -0.343 with Lefty1; -0.753 in assay [16]. In addition, in [1], the composite Z-score was 0.328 (inactive). Also, the z-score in assay [15] was -0.168; in [17], 0.118 (inactive).

With `COc1ccc(C(=O)Nc2ccc(CN3C(=O)[C@]4(O[C@H](CC(=O)N5CCC[C@H]5CO)[C@@H]([Si](C)(C)c5ccc(OC)cc5)[C@@H]4C)c4ccccc43)cc2)cc1`, the composite z-score was -0.398 with Albumin (Bos taurus); 0.218 in assay [2]; -0.0681 in [3]; 0.298 in [4]; 1.72 in [5]; 0.394 in [6]. Also, the composite z-score worked out at 1.29 in the assay on Sam68 (KHDRBS1); 0.666 in assay [7]; 0.884 in assay [8]; 1.91 in [9]; 1.15 in [10]; 0.297 in [11]. Further, the composite z-score in assay [12] stood at 0.81; in assay [13], 1.06; in [14], 1.44; with Lefty1, 0.942; in assay [16] it was 0.601. Also, the composite Z-score in [1] was 0.0524 (inactive). Also, the z-score in assay [15] was 0.195; in assay [17] it was -1.08 (inactive).
